High-throughput results deposited in PubChem by National Center for Advancing Translational Sciences (NCATS).
Sampled rows, rich in hits. Any-hit rate of the full collection: about 2.4%.
D2 ag-1: activates the human D2 dopamine receptor | P14416 | 340,000 tested, 0.53% active | HEK293 T-REx D2 cells, calcium flux agonist mode | AID 485358 | activation, % at 2 µM;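 active = activation over 3 SD above normal in the single-dose calcium agonist read, cut at about 30% in these data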; note: 0% is about no effect
Target sequence (P14416 whole entry, looked up): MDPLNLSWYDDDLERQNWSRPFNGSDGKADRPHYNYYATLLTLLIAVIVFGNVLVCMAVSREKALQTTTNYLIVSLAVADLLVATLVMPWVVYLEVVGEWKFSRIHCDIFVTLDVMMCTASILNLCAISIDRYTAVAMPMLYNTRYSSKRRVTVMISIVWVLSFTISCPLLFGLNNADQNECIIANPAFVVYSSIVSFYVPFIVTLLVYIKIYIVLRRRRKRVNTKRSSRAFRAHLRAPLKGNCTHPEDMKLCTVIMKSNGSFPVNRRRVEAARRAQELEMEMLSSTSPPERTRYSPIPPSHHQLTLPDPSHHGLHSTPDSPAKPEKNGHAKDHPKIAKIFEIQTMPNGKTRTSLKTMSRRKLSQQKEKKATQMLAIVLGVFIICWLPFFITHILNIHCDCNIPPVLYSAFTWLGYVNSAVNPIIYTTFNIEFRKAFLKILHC
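In this primary screen, compounds producing a positive calcium signal within 180 s of addition to tetracycline-induced, force-coupled HEK293 Trex D2 cells are flagged; cells are dye-loaded with a no-wash calcium kit beforehand.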
D2 antagonist: D2 dopamine receptor (human) antagonism. P14416. HEK293 TREx D2 cells, calcium flux, dopamine EC80. inhibition, % at 10 µM. 340,000 tested, 2% active. AID 485344; in the data active = inhibition above about 30%; inactive = below that, where a call was filed; note: 0% is about no effect
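Calcium flux kinetic readout in an inducible HEK293 TREx D2 line plated overnight at 30 C. After 180 s compound exposure, an EC80 dopamine challenge follows with another 180 s kinetic read to detect antagonism.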
D2 ag-2: agonists of human D2 dopamine receptor (beta-arrestin); 360,000 tested, 0.084% active; DiscoveRx PathHunter D2 beta-arrestin, luminescence, 90 min; 100% = 57 uM dopamine signal; P14416; activation, % (test concentration not listed); AID 624465; in the data active = activation above about 40%; inconclusive = between about 15% and that limit
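DiscoveRx PathHunter D2 beta-arrestin cells (2,100/well) attached overnight, then compound-stimulated 90 min at 37 C in HBSS/10 mM HEPES/0.1% Tween-20 buffer; beta-galactosidase complementation read by luminescence after 1 h at ambient temperature. Dopamine 57 uM final (EC100) as control.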
D2 PAM-1: human D2 receptor positive allosteric modulation; AID 624464; 360,000 tested, 0.23% active; DiscoveRx D2 beta-arrestin cells, luminescence, 90 min; 100% = 57 uM dopamine signal; P14416; potentiation, % (concentration not given with the values); in the data active = potentiation above about 50%; inconclusive = mostly about 30% to 49%
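D2 cells co-treated with compound plus 50 nM dopamine (EC20) for 90 min at 37 deg C to detect potentiation. Beta-arrestin recruitment was read as enzyme-fragment luminescence after 1 h at ambient temperature. Full response was set by 57 uM dopamine.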
D2 PAM-2: D2 dopamine receptor (human) potentiation; P14416; HEK293 T-REx D2, calcium flux, EC20 dopamine potentiation; potentiation, % at 10 µM; 340,000 tested, 0.34% active; AID 485347;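 active = potentiation over 3 SD above the plate norm, cut at about 30% in these data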; note: 0% is about no effect
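Using a no-wash calcium dye in inducible, force-coupled HEK293 Trex cells expressing D2, we tracked fluorescence each second for 180 s after compound, then for 180 s after EC20 dopamine to detect augmented signalling.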
* = called active by the depositor; ? = inconclusive; nt = no result shown.

SMILES	D2 ag-1	D2 antagonist	D2 ag-2	D2 PAM-1	D2 PAM-2
COc1ccccc1N1CCN(CC(O)COc2c(OC)cccc2OC)CC1 (stereo not drawn)	14.8	122.8*	1.7	-12.6	-29.5
O=C(c1ccc2c3c(cccc13)CC2)C1CCCN(Cc2ccc(OCCO)cc2)C1 (stereo not drawn)	0.3	30.8*	-0.1	-4.8	-31.9
CCOC(=O)c1sc2cccc(F)c2c1S(=O)(=O)NCc1ccccc1Cl	1.7	nt	nt	nt	-2.5
COc1ccccc1/C=C/c1nc(C#N)c(NC2CCCCC2)o1	-0.3	nt	nt	nt	-7.2
Cc1cncn1CCc1nc2c3ccccc3nc(SCC(=O)Nc3ccccc3F)n2n1	0.3	nt	nt	nt	5.9
Cn1ccc2c(N3CCCCC3)cc3c(c21)C1CCC3O1 (stereo not drawn)	nt	nt	2.1	-4.3	nt
COc1ccc(S(=O)(=O)NCc2cn3c(C)csc3n2)cc1F	0.2	31.7*	-2.1	1.6	8.1
O=C(Nc1cccc(-c2ccc(N3CCOCC3)nn2)c1)c1ccc(Cl)cc1	0.0	30.6*	0.5	20.3	-15.2
Cc1cc(N2CC(=O)N(CCc3ccccc3)C(=O)C2)n2ncnc2n1	-0.5	32.0*	0.2	-3.4	-6.5
COC(=O)NCc1c(C)nn(-c2ccccc2)c1-n1cccc1	0.0	nt	nt	nt	-0.6
Cc1ccc(C(=O)NCC(c2cccs2)S(=O)(=O)c2cccs2)cc1 (stereo not drawn)	0.4	nt	nt	nt	-4.2
CSc1nn(Cc2ccc(C)cc2)c(N)c1S(=O)(=O)c1ccccc1	-0.7	nt	nt	nt	-8.6
CC(C)(C)CC(=O)Nc1ccc(S(=O)(=O)N2CCCC2)cc1	-1.0	-3.2	0.2	-1.5	43.5*
Cn1c(=O)n(C)c2cc(N3CCCCC3)c(NC(=O)c3ccc(C(C)(C)C)cc3)cc21	-0.5	nt	nt	nt	13.7
CCOc1ccc(NC(=O)CN(C)C(=O)CN2C(=O)c3ccc([N+](=O)[O-])cc3C2=O)cc1OCC	-0.9	-20.0	6.1	56.6*	5.5
Fc1ccc(N2CCN(C3=Nc4cccc5cccc3c45)CC2)cc1	-3.5	8.2	-3.4	-17.7	-0.9
CCOC(=O)c1c(NC(=O)COC(=O)CNC(=O)c2ccc(Cl)cc2Cl)sc(C(=O)N(C)C)c1C	-1.1	8.8	-0.9	-5.2	32.2*
CCc1ccc(CNC(=O)c2cnc3c(C)cccn3c2=O)cc1	0.0	nt	nt	nt	1.1
CCC(C)NCCOc1ccc(C)cc1[N+](=O)[O-] (stereo not drawn)	0.3	53.7*	-4.5	-20.6	-21.2
CC(C)(CC(=O)NCc1ccc(Cl)cc1Cl)CC1=NS(=O)(=O)c2ccccc2N1	1.7	nt	nt	nt	-14.1
CCOC(=O)c1c(C)c(-c2ccccc2)n(CC(=O)Nc2cccc(F)c2)c1C	0.0	nt	nt	nt	-1.8
COCCn1c(=O)[nH]c2cc(C(=O)NCCN3CCN(c4ccccc4)CC3)ccc2c1=O	83.5*	143.5*	?	-0.3	-28.1
O=C(c1ccco1)N1N=C2CCCCCC2C1(O)C(F)(F)F (stereo not drawn)	-0.7	-4.6	-2.7	1.2	32.3*
COc1ccc(OC)c(NC(=O)NC2CCCCCCC2)c1	0.3	10.0	14.8	-41.1	-16.9
CCC(C(=O)NCc1ccccc1Cl)n1nc(C)c2sc3ccccc3c2c1=O (stereo not drawn)	-1.8	nt	nt	nt	3.8
SMILES	D2 ag-1	D2 antagonist	D2 ag-2	D2 PAM-1	D2 PAM-2
Cc1c(C(C)NC(=O)Nc2ccc(F)cc2F)cnn1C (stereo not drawn)	-0.8	38.2*	-3.4	-24.1	-13.4
CC(C)c1ccc2nc(N)sc2c1	-0.3	-18.9	0.6	-6.2	-3.3
COc1cc(C)nc(NCc2ccccc2)n1	0.3	23.1	-2.3	-12.5	-5.4
COc1ccc(NC(=O)c2cc(S(=O)(=O)NCCC3=CCCCC3)ccc2F)cc1	0.2	nt	nt	nt	9.0
O=C(COc1ccc(Cl)cc1Cl)Nc1ccc(C(=O)OC2CCCCC2)cc1	0.3	nt	nt	nt	-0.6
CC1=C(C(=O)Nc2ccccc2C)C(c2cccnc2)n2nc(SCc3ccccc3F)nc2N1 (stereo not drawn)	-0.6	nt	nt	nt	3.6
COc1ccc(C(=O)c2cn(Cc3ccc(C)cc3)c3cc4c(cc3c2=O)OCO4)cc1	-0.3	nt	nt	nt	-1.9
COc1cccc(-c2nnc(SCC(=O)NC3CCS(=O)(=O)C3)n2C)c1 (stereo not drawn)	0.5	39.0*	1.5	-13.7	-4.2
COC(=O)c1cc2cc(NS(=O)(=O)c3ccc(C)cc3)ccc2s1	-2.0	-8.7	-1.7	-9.5	42.5*
O=C1C(=NO)CCc2ccccc21	nt	nt	?	79.9*	nt
Cc1nn(-c2ccccc2)c2nc(C3CC3)cc(C(=O)Nc3ccc(F)cc3)c12	1.2	nt	nt	nt	-3.7
COc1ccc(C(C(=O)NCC2CCCO2)N(C(=O)CNC(=O)c2ccco2)c2ccc(C)c(C)c2)cc1OC (stereo not drawn)	-0.2	12.0	-3.0	-6.3	-9.9
O=c1cc(-c2ccccc2)nc(SCc2nc(-c3cccc(C(F)(F)F)c3)no2)[nH]1	-1.7	nt	nt	nt	nt
CCn1cc(C(=O)N2CCN(c3ccccc3)CC2)c(=O)c2cc(S(=O)(=O)N3CCCC3)ccc21	0.2	nt	nt	nt	-1.0
O=c1c(O)c(-c2cccs2)oc2ccccc12	41.9*	-28.5	2.0	5.6	1.3
CCCc1cc(=O)[nH]c(SCC(=O)N2CCOCC2)n1	1.0	-0.9	-7.7	-1.8	-1.8
Cc1ccc(S(=O)(=O)CCC(=O)OCc2nc(N)nc(Nc3ccccc3C)n2)cc1	0.2	-2.3	-2.3	?	21.3
Cc1ccc(S(=O)(=O)N2CCCCC2)cc1NC(=O)COC(=O)c1c(F)cccc1F	-1.1	5.8	-4.7	12.4	30.9*
CCCCOc1ccc(NC2=NC3(CCCCC3)N=C(N)N2)cc1	0.6	35.5*	-0.5	-2.0	18.0
OCCNC(=S)Nc1ccc2nsnc2c1	-0.2	30.7*	-1.4	-6.9	-7.1
CN(C(=O)Nc1ccccc1)C1CCCc2ccccc21 (stereo not drawn)	-0.5	30.4*	-4.8	-4.1	5.4
O=C(CC1SC(=O)N(c2ccccc2)C1=O)Nc1ccc(Br)cc1 (stereo not drawn)	-0.1	-3.1	-7.2	-16.1	-3.3
CC(C)CN(CCCNC(=O)CN1N=C(c2ccccc2)CCC1=O)CC(C)C	-0.3	nt	nt	nt	-3.0
COc1ccc(NS(=O)(=O)c2cccc(NC(=O)NC3CCCCC3)c2)cc1	0.3	-9.7	-3.4	-10.6	-7.9
CC(C)N(C(=O)CSc1nnc(CNc2ccc(F)cc2)o1)C(C)C	0.6	-14.5	2.1	8.0	76.9*
COc1ccc(OC)c(CNS(=O)(=O)c2c(C(=O)N3CCC(C)CC3)c(C)n(C)c2C)c1	-0.3	nt	nt	nt	4.3
CON(C)S(=O)(=O)c1cccc(C(=O)Nc2ccc(S(=O)(=O)NC3=NCCCCC3)cc2)c1	-0.7	32.7*	0.4	-17.6	-4.5
